This is a sample that favours compounds with a hit; in the whole collection about 1.1% have one here.
HTR5A inv ctr – counter-screen for OPRM1-OPRD1 inverse agonists: human HTR5A inverse agonism; HTR5A cell line, luminescence; inhibition, % at 9.3 µM; actives 0.083% (n = 340,000); in the data active means inhibition mostly above about 23%, no sharp cut-off; inactive means mostly below about 18%
Target sequence (P47898 whole entry, looked up): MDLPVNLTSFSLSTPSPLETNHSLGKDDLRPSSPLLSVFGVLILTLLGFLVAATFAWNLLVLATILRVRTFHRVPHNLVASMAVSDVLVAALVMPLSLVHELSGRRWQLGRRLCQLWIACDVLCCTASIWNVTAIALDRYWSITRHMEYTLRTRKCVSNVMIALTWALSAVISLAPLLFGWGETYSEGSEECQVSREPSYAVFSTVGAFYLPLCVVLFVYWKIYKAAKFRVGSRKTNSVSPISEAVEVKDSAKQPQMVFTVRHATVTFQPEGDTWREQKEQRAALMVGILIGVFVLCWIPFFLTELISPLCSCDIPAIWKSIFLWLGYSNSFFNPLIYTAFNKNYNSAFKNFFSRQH
OPRM1-OPRD1 inv – inverse agonist of human OPRM1-OPRD1 heterodimerization. actives 0.21% (n = 340,000). AID 504357. P35372+P41143. cell-based MOR-DOR heterodimer luminescence, inverse agonism. inhibition, % at 9.3 µM; in the data active means inhibition above about 22%, passing the limit was not always enough
OPRM1-OPRD1 ag – agonists of human mu-delta opioid receptor heterodimerization; P35372+P41143; cells, OPRM1-OPRD1 heterodimerization, luminescence; activation, % at 9.3 µM; actives 0.3% (n = 340,000); in the data active means activation above about 18%
HTR5A ag – counter-screen for OPRM1-OPRD1 agonists: human HTR5A agonism. activation, % at 9.3 µM. AID 504692. actives 0.61% (n = 340,000). P47898. HTR5A agonist assay, luminescence, cell-based; in the data active means activation mostly above about 9.5%, no sharp cut-off; inactive means mostly below about 7.6%
Hits are given with their value; n = inactive.

SMILES	HTR5A inv ctr	OPRM1-OPRD1 inv	OPRM1-OPRD1 ag	HTR5A ag
O=C(Nc1cccc2ccccc12)OCc1ccccc1	n	n	n	n
O=C(Nc1c(C(=O)O)[nH]c2ccc(F)cc12)c1cccc(C(F)(F)F)c1	n	n	n	11.9
COCCn1c(SCC(=O)NCc2ccc(F)cc2)nc2ccccc21	n	n	n	13
CC(C)(C)NC(=O)CC1C[C@H](C(=O)N2CCOCC2)[C@@]2(CCC3CCCC3)c3[nH]c4ccccc4c3CCN2C1=O (stereo partly drawn)	n	n	n	8.6
O=C1N(c2ccccc2C(F)(F)F)O[C@@]1(c1ccccc1)C1CCCCC1	n	n	n	n
COc1ccc(OC)c(-c2cc(C3CCN(c4cc(Cl)nc(N)n4)CC3)[nH]n2)c1	n	n	n	10
CCc1sc(C(=O)NCCCn2ccnc2)cc1Br	n	n	n	10
Cc1nn(-c2ccccc2)c(Cl)c1CN(C(=O)CCl)c1cccc2ccccc12	n	n	52	40
COc1ccc(CCC2(C)OCC(CCCCO)O2)cc1 (stereo not drawn)	n	n	n	n
O=C1C(SCCO)=C(SCCO)C(=O)c2ccccc21	41	n	n	n
Cn1c(/C=C/c2ccccc2)nc2ccccc2c1=O	n	n	n	n
COc1ccc(C(=O)/C=C/C(=O)N(CC(=O)NC2CCCCC2)CC2CCCO2)c(O)c1 (stereo not drawn)	n	33	n	n
CC(=O)c1ccc(OCCCC(=O)NCC(c2ccco2)N(C)C)cc1 (stereo not drawn)	n	n	n	n
CCN1CCCC1CNS(=O)(=O)c1ccc(Cl)c(C(F)(F)F)c1 (stereo not drawn)	n	n	n	13
O=C(Nc1cc(Cl)cc(Cl)c1)Nc1cnccn1	n	n	n	n
Cc1ccc(Cl)cc1NC(=O)CN1CCOCC1	n	n	n	n
COc1ccc(OCC(=O)N(C)CC2COc3ccccc3O2)cc1 (stereo not drawn)	n	n	n	n
COc1ccc2[nH]c3c(c2c1)CCN1C(=O)C(CC(=O)NCC24CC5CC(CC(C5)C2)C4)C[C@H](C(=O)N2CCOCC2)[C@@]31CCC1CCCC1 (stereo partly drawn)	n	n	n	4.4
Cc1cc(NC(=O)CSc2nnc(-c3c[nH]c4ccccc34)n2-c2ccc(Cl)cc2)no1	n	n	21	13
CCN1C[C@@H]2[C@@H]3C(=O)N(Cc4ccccc4)C(=O)[C@@H]3[C@](C)(C1=O)N2C(=O)c1ccc(Cl)c(Cl)c1	n	n	n	n
CCOC(=O)C(C)CC(C)C(=O)N1CCOCCN(C(=O)C(C)CC(C)C(=O)OCC)CCOCC1 (stereo not drawn)	n	n	n	9.2
CC1CN(C(=O)CCS(=O)(=O)c2ccccc2)CC(C)O1 (stereo not drawn)	n	n	n	14
COc1ccccc1NC(=O)Nc1nnc(C(C)c2ccccc2)s1 (stereo not drawn)	n	n	n	12
Cn1c(/C=C/c2ccc(Cl)cc2)nc2ccccc2c1=O	n	n	n	9.8
Cc1nn(-c2ccccn2)c2c1C(c1ccccc1Cl)C1=C(N2)c2ccccc2C1=O (stereo not drawn)	n	26	n	n
SMILES	HTR5A inv ctr	OPRM1-OPRD1 inv	OPRM1-OPRD1 ag	HTR5A ag
CCOC(=O)C1(CCc2ccccc2)CCN(Cc2ccc(O)cc2)CC1	n	n	n	n
Cc1cccc(NC(=S)N2CCOCC2)c1C	n	n	n	11
O=C(OCC(=O)N1CCCCC1)c1cc(=O)[nH]c2ccccc12	n	n	n	12.8
O=S(=O)(Nc1ccc(-n2cnnn2)cc1)c1ccc(Cl)s1	n	n	n	n
COc1ccc(Nc2nc(Nc3ccc(OC)cc3)nc(SC3=NCCS3)n2)cc1	n	n	n	9.8
O=C(Nc1nc(-c2cccc3ccccc23)cs1)c1cnccn1	n	n	n	10
Cc1ccc(NC(=S)Nc2ccc(Br)cc2)cc1	n	n	n	13
COc1ccc(CNC(=O)c2ccncc2)cc1	n	n	n	n
CCNC(=O)C1CC(=O)N(Cc2ccc3c(c2)OCO3)C(=Nc2ccc(OCC)cc2)S1 (stereo not drawn)	n	n	n	9.0
O=C(CN1C(=O)/C(=C/c2ccccc2)SC1=S)NC1C=CS(=O)(=O)C1 (stereo not drawn)	n	n	n	12
O=C(Nc1cccc(C(F)(F)F)c1)c1cc(-c2ccco2)on1	n	n	n	n
Cc1ccc2nc(N3CCN(c4cccc(C)c4C)CC3)c3nnnn3c2c1	n	n	n	n
CCC(=O)c1ccc(OCC(=O)OCC(=O)NCC2CCCO2)cc1 (stereo not drawn)	n	n	n	n
O=C(NNc1ncc(C(F)(F)F)cc1Cl)c1ccc(Cl)c(Cl)c1	n	n	n	n
CCOC(=O)N1CCc2c(sc3ncn(C)c(=O)c23)C1	n	n	n	n
Cc1ccc(C(=O)CN2C(=O)NC3(CCc4ccccc43)C2=O)s1 (stereo not drawn)	n	n	n	n

Assay outcomes: PubChem BioAssay, The Scripps Research Institute Molecular Screening Center
